Assay results: PubChem BioAssay AID1159580 (chemical genetic matrix, 2015)
Several values for one entry are separate records, joined by “and”; a condition that tells them apart may be missing. Equal entries are not always repeated. Among all 5,500 compounds or so, about 2,000 (36%) were called active. Roughly 18% stayed inconclusive and do not appear here. Rule as the data show it: active = normalized growth mostly below about 0.91 (no sharp cut-off); inconclusive = no clear call, values can overlap the other calls; inactive = mostly above about 0.92. Some of the results follow.

Assay: chemical genetic growth profiling, strain panel (AID 1159580);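 also: tested at 20 µM; growth read once vehicle control cultures reached saturation at 30 °C; 1 = growth at the plate median or of vehicle wells; lower values mean less growth of the strain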
Details: S. cerevisiae deletion strains, growth OD

Measured: normalized growth

N[C@H](Cc1ccccc1)C(=O)O
inactive: locus YAL013W, strain DEP1, hits give low values 1.02 | locus YAL021C, strain ccr4, hits give low values 1.01 | locus YAL026C, strain drs2, hits give low values 1 | locus YAL030W, strain snc1, hits give low values 1.01 | locus YBL061C, strain skt5, hits give low values 1 | locus YBR009C, strain hhf1, hits give low values 0.968 | locus YBR021W, strain FUR4, hits give low values 0.98 | locus YBR023C, strain chs3, hits give low values 1.01 | locus YBR171W, strain sec66, hits give low values 0.99 | locus YBR229C, strain ROT2, hits give low values 1.01 | locus YBR231C, strain swc5, hits give low values 0.971 | locus YBR279W, strain paf1, hits give low values 0.999 | locus YCL011C, strain gbp2, hits give low values 1 | locus YCL016C, strain dcc1, hits give low values 1.03 | locus YCL029C, strain bik1, hits give low values 1 | locus YCL069W, strain vba3, hits give low values 0.988 | locus YCR088W, strain abp1, hits give low values 0.987 | locus YDL005C, strain med2, hits give low values 0.997 | locus YDL035C, strain GPR1, hits give low values 1.02 | locus YDL040C, strain nat1, hits give low values 1 | locus YDL074C, strain BRE1, hits give low values 1.05 | locus YDL101C, strain DUN1, hits give low values 1.01 | locus YDL134C, strain PPH21, hits give low values 1.01 | locus YDL185W, strain tfp1, hits give low values 1 | locus YDL192W, strain arf1, hits give low values 1.01 | locus YDR001C, strain nth1, hits give low values 0.987 | locus YDR069C, strain doa4, hits give low values 0.997 | locus YDR101C, strain arx1, hits give low values 1.01 | locus YDR137W, strain rgp1, hits give low values 0.982 | locus YDR150W, strain NUM1, hits give low values 1.02 | locus YDR159W, strain sac3, hits give low values 0.935 | locus YDR162C, strain NBP2, hits give low values 1.02 | locus YDR195W, strain ref2 0.961 | locus YDR297W, strain sur2, hits give low values 1 | locus YDR318W, strain mcm21, hits give low values 0.993 | locus YDR334W, strain swr1, hits give low values 0.946 | locus YDR335W, strain msn5, hits give low values 0.994 | locus YDR388W, hits give low values 1.01 | locus YDR392W, strain spt3, hits give low values 0.965 | locus YDR502C, strain sam2, hits give low values 1 | locus YEL003W, strain gim4, hits give low values 0.983 | locus YEL037C, strain rad23, hits give low values 0.976 | locus YEL061C, strain CIN8 (second series), hits give low values 0.962 | locus YEL061C, strain CIN8, hits give low values 1.01 | locus YER015W, strain faa2, hits give low values 0.993 | locus YER016W, strain bim1, hits give low values 1.02 | locus YER110C, hits give low values 1 | locus YER111C, strain swi4, hits give low values 0.999 | locus YER155C, strain BEM2 (second series), hits give low values 0.99 | locus YER155C, strain BEM2, hits give low values 1 | locus YER167W, strain BCK2, hits give low values 1.01 | locus YFR010W, strain ubp6, hits give low values 0.942 | locus YGL078C, strain dbp3, hits give low values 1.02 | locus YGL086W, strain mad1, hits give low values 1.01 | locus YGL167C, strain pmr1, hits give low values 0.983 | locus YGL173C, strain kem1, hits give low values 0.97 | locus YGL227W, strain vid30, hits give low values 0.98 | locus YGL240W, strain doc1, hits give low values 0.955 | locus YGL248W, strain PDE1, hits give low values 1 | locus YGL253W, strain hxk2, hits give low values 1 | locus YGR078C, strain PAC10, hits give low values 1.05 | locus YGR135W, strain pre9, hits give low values 1 | locus YGR229C, strain SMI1, hits give low values 1.03 | locus YGR252W, strain gcn5, hits give low values 0.935 | locus YHR013C, strain ard1, hits give low values 1 | locus YHR027C, strain rpn1, hits give low values 0.996 | locus YHR030C, strain SLT2, hits give low values 1.02 and 1.05 | locus YHR079C, strain IRE1 (second series), hits give low values 1.01 | locus YHR079C, strain IRE1, hits give low values 1.06 | locus YHR094C, strain hxt1, hits give low values 1 | locus YHR129C, strain ARP1, hits give low values 1.01 | locus YHR142W, strain chs7, hits give low values 0.992 | locus YHR200W, strain rpn10, hits give low values 1 | locus YIL066C, strain RNR3, hits give low values 1.02 | locus YIL073C, strain SPO22, hits give low values 1.04 | locus YIL125W, strain kgd1, hits give low values 0.994 | locus YIR030C, strain dcg1, hits give low values 1.02 | locus YJL092W, strain hpr5, hits give low values 1 | locus YJL095W, strain BCK1 (second series), hits give low values 0.996 | locus YJL095W, strain BCK1, hits give low values 1.02 and 1.05 | locus YJL115W, strain asf1, hits give low values 0.979 | locus YJL129C, strain trk1, hits give low values 1 | locus YJL134W, strain LCB3, hits give low values 1.01 | locus YJL154C, strain vps35, hits give low values 0.977 | locus YJL164C, strain tpk1, hits give low values 0.979 | locus YJL166W, strain qcr8, hits give low values 0.981 | locus YJL168C, strain set2, hits give low values 0.992 | locus YJL187C, strain SWE1 (second series), hits give low values 1.02 | locus YJL187C, strain SWE1, hits give low values 1.02
